# Shown are actives, neighbours in structure and some others; about 1.3% of the full set was active somewhere.
# PLAP act: human PLAP activation | purified PLAP enzyme, luminescent substrate read-out; stronger effect = higher value | activation fold at 20 µM | actives 1.2% (n = 96,000) | AID 696; in the data active = activation fold above about 2
# BAP1 block: blocks human BAP1 ubiquitin-AMC hydrolysis | calls only at 20 µM | actives 0.48% (n = 72,000) | recombinant BAP1, Ub-AMC hydrolysis fluorescence kinetic; stronger effect = lower value | Q92560;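 active = activity remaining at or below 50% of control, provided the compound also passes the data quality filters; inactive = the rest, including low values that fail the filters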;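 also: 100% = DMSO wells rate and 0% = substrate alone blank rate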
# Target sequence (Q92560 whole entry, looked up): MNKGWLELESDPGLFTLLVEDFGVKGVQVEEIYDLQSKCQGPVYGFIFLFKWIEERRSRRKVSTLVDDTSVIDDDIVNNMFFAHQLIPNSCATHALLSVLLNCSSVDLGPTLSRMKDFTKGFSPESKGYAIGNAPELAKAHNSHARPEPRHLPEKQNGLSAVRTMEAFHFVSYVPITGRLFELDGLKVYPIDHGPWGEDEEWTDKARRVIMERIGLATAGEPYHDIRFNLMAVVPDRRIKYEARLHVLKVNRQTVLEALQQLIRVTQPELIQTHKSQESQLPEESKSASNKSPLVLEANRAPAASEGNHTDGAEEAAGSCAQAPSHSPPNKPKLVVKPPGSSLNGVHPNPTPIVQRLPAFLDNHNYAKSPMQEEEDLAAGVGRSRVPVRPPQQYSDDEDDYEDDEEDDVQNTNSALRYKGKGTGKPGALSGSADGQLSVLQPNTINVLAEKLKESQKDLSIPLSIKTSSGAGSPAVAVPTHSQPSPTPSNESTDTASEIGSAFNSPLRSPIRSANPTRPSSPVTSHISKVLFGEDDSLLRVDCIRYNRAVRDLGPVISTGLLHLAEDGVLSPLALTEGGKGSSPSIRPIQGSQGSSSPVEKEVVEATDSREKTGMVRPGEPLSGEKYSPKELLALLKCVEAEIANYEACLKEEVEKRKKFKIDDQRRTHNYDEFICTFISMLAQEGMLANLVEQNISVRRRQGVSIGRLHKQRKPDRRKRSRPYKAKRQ
# sEH inh: soluble epoxide hydrolase (human) inhibition | P34913 | recombinant human sEH enzymatic activity assay | inhibition, % at 2 µM | actives 0.34% (n = 91,000) | AID 707; in the data active = inhibition above about 80%
# sEH activator: activators of human soluble epoxide hydrolase; P34913; activation, % at 2 µM; purified human sEH enzymatic activity, activator screen; actives 0.04% (n = 91,000); AID 717; in the data active = activation above about 37%
# BAP1 inh confirm: BAP1 (human) enzyme inhibition, confirmed; purified BAP1, Ub-ethyl ester hydrolysis, HPLC; stronger effect = lower value; % of control activity, % at 20 µM; actives 8% (n = 310); shares compounds with BAP1 block; AID 753;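 active = percent of control activity at or below 60%; inconclusive = HPLC trace unusable from injection failure or solvent front hiding peaks; inactive = the rest, plus ubiquitin peak ratio over a set limit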
# Numbers without * were called inactive; i = inactive; ? = inconclusive; / = not tested or not shown; + = active, no number.
SMILES,PLAP act,BAP1 block,sEH inh,sEH activator,BAP1 inh confirm
CCn1c(=NC(=O)c2ccc(N3C(=O)CCC3=O)cc2)sc2c(OC)ccc(OC)c21,1.2,+,/,/,117
CC(=O)[C@@H]1[C@@H]2C(=O)N(Cc3ccccc3)C(=O)[C@@H]2C2c3ccccc3C=CN21 (stereo not given in full),1.6,i,/,/,/
CCCc1cc(=O)[nH]c(SCC)n1,0.9,i,8,-8,/
CC(C)OC(=O)c1ccc(NC(=O)COc2ccccc2Cl)cc1,/,i,/,/,/
Cn1c(=O)c2[nH]c(CN3CCN(Cc4ccccc4)CC3)nc2n(C)c1=O,1,/,-6,8,/
COc1ccc(-c2noc(-c3ccc(Cl)cc3)n2)cc1,0.9,+,3,-2,77
Cc1cccc2cc(CN(Cc3cccs3)C3(c4nnnn4C4CCCC4)CCCC3)c(=O)[nH]c12,1.4,+,-10,8,74
Nc1nc(SCC(=O)N2N=C3/C(=C/c4ccco4)CCCC3C2c2ccco2)n[nH]1 (stereo not given),2.1*,/,-17,15,/
CCOC(=O)c1sc2nc(NC(=O)COc3ccccc3)sc2c1C,1.5,+,-2,3,78
CC1=C(C(=O)Nc2ccccc2)C(c2ccc(C)o2)n2c(s/c(=C\c3ccco3)c2=O)=N1 (stereo not given),1.3,+,24,-23,111
CCOC(=O)c1nnn(-c2nonc2N)c1COc1cc(C)c(Cl)c(C)c1,0.9,+,1,1,106
O=C(Nc1ccc(-c2nc3ccccc3[nH]2)cc1)c1cccc(OCc2ccccc2)c1,/,i,/,/,/
CCC(C)OC(=O)C1=C(C)NC(=O)NC1c1ccccc1OCc1ccccc1 (stereo not given),/,i,/,/,/
CCN(C(=O)CSc1nnc(Cc2cccc3ccccc23)n1N)C1CCS(=O)(=O)C1 (stereo not given),1.2,/,/,/,/
CC1(C)Cc2c(C#N)c(SCc3ccccc3)nc(N3CCOCC3)c2CO1,1.2,+,/,/,121
Clc1ccc2nc(CSc3nc4ccccc4s3)cn2c1,/,i,/,/,/
Cc1ccc2ccc(C(Nc3ccccn3)c3ccccc3)c(O)c2n1 (stereo not given),1.8,/,7,-7,/
CC(=O)C1=C(C)NC(SCC(=O)c2cc(Cl)ccc2Cl)=C(C#N)C1c1ccco1 (stereo not given),1.4,+,/,/,96
CC1CCCC(NC(=O)Cc2ccc(Br)cc2)C1C (stereo not given),/,/,53,-52,/
COc1ccccc1C1NC(=O)NC(C)=C1C(=O)OCc1ccc(C)cc1 (stereo not given),/,i,/,/,/
Cc1cc(C)c2[nH]c(=O)c(CN(Cc3ccc4c(c3)OCO4)Cc3nnnn3C3CCCC3)cc2c1,1.6,+,16,-15,112
CCOc1cccc2sc(NC(=O)c3ccc(Br)s3)nc12,1.3,+,/,/,81
CCc1ccc(CCC(=O)Nc2ccc(C(C)=O)cc2)o1,/,/,2,-1,/
CCOc1cc2[nH]c(=S)n(CCCCC(=O)NCc3ccco3)c(=O)c2cc1OCC,1.2,+,/,/,90
O=C(Nc1ccc(N2CCN(C(=O)c3ccco3)CC2)c(Cl)c1)c1c(F)c(F)c(F)c(F)c1F,0.9,+,4,-2,?
SMILES,PLAP act,BAP1 block,sEH inh,sEH activator,BAP1 inh confirm
CC(=O)C1=C(C)NC(SCC(=O)c2ccc(Cl)c(Cl)c2)=C(C#N)C1c1ccco1 (stereo not given),1.6,+,/,/,42*
CNC(=S)N(Cc1ccc2c(c1)OCO2)C1CC(=O)N(c2ccc(F)cc2)C1=O (stereo not given),0.9,/,8,-5,/
CCOC(=O)Cc1csc(NC(=O)c2cccc(C(F)(F)F)c2)n1,/,i,/,/,/
Cc1csc(NC(=O)C2CCN(S(=O)(=O)c3ccc4c(c3)oc(=O)n4C)CC2)n1,1.1,/,13,-15,/
CC1CCCC(C)N1CC(O)COc1ccc(C2CCCCC2)cc1 (stereo not given),/,i,/,/,/
O=c1c2ccccc2nc(CSc2ncnc3nc[nH]c23)n1-c1cccc(C(F)(F)F)c1,2.1*,/,-11,8,/
C=CCn1c(COc2cccc(C)c2)nnc1SCC(=O)NC(=O)NCc1ccco1,1,+,1,-1,137
O=C(Nc1ccccc1NC(=O)NC1CCCCC1)NC1CCCCC1,0.8,+,9,-10,104
CC(C)(C)c1cc(Br)ccc1OCC(=O)Nc1ncn[nH]1,1.1,i,10,-10,/
Cc1csc(NC(=O)c2cc3c(s2)-c2ccccc2OC3)n1,1.1,+,-3,3,91
CCCOc1ccc(-c2[nH]ncc2Oc2ccccc2)c(O)c1,/,i,/,/,/
CC(C)OC(=O)c1cccnc1SCc1cc(=O)n2ccccc2n1,0.9,+,/,/,90
CCOC(=O)c1[nH]c(CSc2nnnn2-c2ccccc2C)c(C(=O)OCC)c1C,1.2,+,/,/,93
CCOC(=O)c1ccc(NC(=O)CCc2ccc(CC)o2)cc1,0.7,+,4,-5,96
COc1ccc2nc(SCC(=O)Nc3ccc4c(c3)OCCO4)[nH]c2c1,1.5,i,-11,11,/
CCOc1ccccc1OCCn1nnc2ccccc21,0.7,+,10,-6,105
COc1ccccc1-c1nnc(SC/C(O)=C(\C#N)c2nc3ccccc3[nH]2)n1C1CCCCC1,/,i,/,/,/
O=C(Cc1ccccc1)OCC(=O)c1ccc([N+](=O)[O-])cc1,/,i,/,/,/
Cc1ccc2[nH]c(=O)c(CN(Cc3cccs3)Cc3nnnn3Cc3ccccc3)cc2c1,1.5,+,/,/,67
COc1ccc(-c2nnc(SCC(=O)Nc3cccc(Cl)c3)o2)cc1,1,+,-9,11,109
N#C/C(=C\c1ccc[nH]1)Sc1nc2ccccc2s1,1,+,/,/,86
C=C(C)COc1ccc(-c2nc(N)ncc2Oc2ccccc2OC)c(O)c1,1,i,-8,8,/
COc1ccc(C)cc1NC(=O)CN1CCN(S(=O)(=O)c2ccc(C(C)C)cc2)CC1,0.8,+,4,-2,111
CC1CCC/C(=C\Nc2ccc(O)cc2)C1=O (stereo not given),1,+,6,-7,91
O=C1CC(c2ccc3c(c2)OCO3)CC2=C1C(c1ccc(C(F)(F)F)cc1)Nc1ccccc1N2 (stereo not given),/,i,/,/,/
SMILES,PLAP act,BAP1 block,sEH inh,sEH activator,BAP1 inh confirm
O=C(Nc1ccc2nc(-c3cccnc3)[nH]c2c1)C12CC3CC(CC(C3)C1)C2,/,/,2,-2,/
Nc1nc(SCc2ccc(Cl)cc2Cl)n[nH]1,1.4,i,5,-3,/
COc1cc(NC(=O)c2ccc(C)cc2)c(OC)cc1Cl,/,i,/,/,/
CCOc1ccc(OCC)c(NC(=O)c2[nH]c(C)c(C(C)=O)c2C)c1,1.1,+,-1,0,121
Cc1ccc(N2C(=O)[C@@H]3[C@H](C2=O)C2c4ccccc4C=CN2[C@@H]3C(=O)c2ccco2)c(C)c1 (stereo not given in full),1.2,+,7,-7,118
CCCCn1c(SCc2ccc(C)cc2)nc2c1c(=O)[nH]c(=O)n2C,/,i,/,/,/
CCc1cc2cc3c(cc2nc1SCC(=O)Nc1cc(C)on1)OCO3,1.2,+,-6,3,93
CCN(CC)c1ccc2cc(C(=O)Nc3ccccc3Cl)c(=N)oc2c1,/,i,/,/,/
